In PubChem BioAssay AID1159580 (chemical genetic matrix, 2015):
In all, about 5,500 compounds went through this assay and about 2,000 (36%) were called active. About 18% were inconclusive and are not listed. No stated cut-off is given here; in the data, active means normalized growth mostly below about 0.91 (no sharp cut-off); inconclusive means no clear call, values can overlap the other calls; inactive means mostly above about 0.92. The list shows a part of the results.

Assay: chemical genetic growth profiling, strain panel (AID 1159580);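 further: tested at 20 µM; growth read once vehicle control cultures reached saturation at 30 °C; 1 = growth at the plate median or of vehicle wells; lower values mean less growth of the strain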
Conditions: growth OD
[1] = S. cerevisiae deletion strains, locus YAL013W, strain DEP1, active compounds read low
[2] = S. cerevisiae deletion strains, locus YBR229C, strain ROT2, active compounds read low
[3] = S. cerevisiae deletion strains, locus YDL101C, strain DUN1, active compounds read low
[4] = S. cerevisiae deletion strains, locus YDL134C, strain PPH21, active compounds read low
[5] = S. cerevisiae deletion strains, locus YDR150W, strain NUM1, active compounds read low
[6] = S. cerevisiae deletion strains, locus YEL061C, strain CIN8, active compounds read low
[7] = S. cerevisiae deletion strains, locus YGR078C, strain PAC10, active compounds read low
[8] = S. cerevisiae deletion strains, locus YHR030C, strain SLT2, active compounds read low
[9] = S. cerevisiae deletion strains, locus YHR087W, strain rtc3, active compounds read low
[10] = S. cerevisiae deletion strains, locus YJR043C, strain POL32, active compounds read low
[11] = S. cerevisiae deletion strains, locus YJR075W, strain HOC1, active compounds read low
[12] = S. cerevisiae deletion strains, locus YKL190W, strain CNB1, active compounds read low
[13] = S. cerevisiae deletion strains, locus YLR039C, strain RIC1, active compounds read low
[14] = S. cerevisiae deletion strains, locus YLR058C, strain SHM2 (second series), active compounds read low
[15] = S. cerevisiae deletion strains, locus YLR085C, strain ARP6, active compounds read low
[16] = S. cerevisiae deletion strains, locus YLR262C, strain YPT6, active compounds read low
[17] = S. cerevisiae deletion strains, locus YML094W, strain GIM5, active compounds read low
[18] = S. cerevisiae deletion strains, locus YMR219W, strain ESC1, active compounds read low
[19] = S. cerevisiae deletion strains, locus YMR263W, strain SAP30, active compounds read low
[20] = S. cerevisiae deletion strains, locus YMR307W, strain GAS1, active compounds read low
[21] = S. cerevisiae deletion strains, locus YNL153C, strain GIM3, active compounds read low
[22] = S. cerevisiae deletion strains, locus YNL298W, strain CLA4 (second series), active compounds read low
[23] = S. cerevisiae deletion strains, locus YNL322C, strain KRE1, active compounds read low
[24] = S. cerevisiae deletion strains, locus YNR030W, strain Alg12, active compounds read low
[25] = S. cerevisiae deletion strains, locus YPL055C, strain LGE1, active compounds read low
[26] = S. cerevisiae deletion strains, locus YPL241C, strain CIN2, active compounds read low
[27] = S. cerevisiae deletion strains, locus YPR135W, strain CTF4, active compounds read low

Measured: normalized growth

COc1ccccc1N1CCN(C(=O)c2cccs2)CC1
inactive: [1] 0.998 | [2] 1.01 | [3] 0.991 | [4] 0.959 | [5] 1.04 | [6] 1.01 | [7] 1 | S. cerevisiae deletion strains, locus YGR229C, strain SMI1, active compounds read low 0.993 | [8] 0.963 | [9] 0.985 | [10] 1.01 | [11] 1.03 | [12] 0.99 | [13] 1.01 | [14] 0.984 | [15] 0.889 | [16] 1.13 | [17] 0.972 | [18] 0.988 | [19] 1.02 | [20] 0.849 | [21] 1.04 | [22] 0.981 | [23] 0.993 | [24] 0.957 | [25] 0.99 | [26] 0.957 | [27] 1.1 | S. cerevisiae strains, strain wild type, active compounds read low 0.993

COc1ccccc1N1CCN(C(=O)C(C)c2ccc(CC(C)C)cc2)CC1 (stereo unspecified)
inactive: S. cerevisiae deletion strains, locus YAR019C, strain CDC15, active compounds read low 0.978 | S. cerevisiae deletion strains, locus YBL105C, strain PKC1, active compounds read low 0.983 | S. cerevisiae deletion strains, locus YBR135W, strain CKS1, active compounds read low 0.978 | S. cerevisiae deletion strains, locus YBR136W, strain MEC1, active compounds read low 0.984 | S. cerevisiae deletion strains, locus YBR160W, strain CDC28, active compounds read low 0.975 | S. cerevisiae deletion strains, locus YDL017W, strain CDC7, active compounds read low 0.981 | S. cerevisiae deletion strains, locus YDL028C, strain MPS1, active compounds read low 0.97 | [3] 0.974 | S. cerevisiae deletion strains, locus YDL108W, strain KIN28, active compounds read low 0.968 | S. cerevisiae deletion strains, locus YDL132W, strain cdc53, active compounds read low 0.988 | S. cerevisiae deletion strains, locus YDL214C, strain PRR2, active compounds read low 0.932 | S. cerevisiae deletion strains, locus YDR052C, strain DBF4, active compounds read low 0.99 | S. cerevisiae deletion strains, locus YDR054C, strain cdc34, active compounds read low 0.975 | S. cerevisiae deletion strains, locus YDR226W, strain ADK1, active compounds read low 0.966 | S. cerevisiae deletion strains, locus YDR477W, strain SNF1, active compounds read low 0.921 | S. cerevisiae deletion strains, locus YER123W, strain YCK3, active compounds read low 0.923 | S. cerevisiae deletion strains, locus YER133W, strain GLC7, active compounds read low 0.954 | S. cerevisiae deletion strains, locus YFL009W, strain cdc4, active compounds read low 0.967 | S. cerevisiae deletion strains, locus YFL029C, strain CAK1, active compounds read low 0.977 | S. cerevisiae deletion strains, locus YFR003C, strain YPI1, active compounds read low 0.983 | S. cerevisiae deletion strains, locus YFR019W, strain FAB1, active compounds read low 0.947 | S. cerevisiae deletion strains, locus YFR028C, strain CDC14, active compounds read low 0.986 | S. cerevisiae deletion strains, locus YGR040W, strain KSS1, active compounds read low 0.936 | S. cerevisiae deletion strains, locus YGR052W, strain FMP48, active compounds read low 0.944 | S. cerevisiae deletion strains, locus YGR092W, strain DBF2, active compounds read low 0.938 | S. cerevisiae deletion strains, locus YHR079C, strain IRE1, active compounds read low 0.93 | S. cerevisiae deletion strains, locus YHR082C, strain KSP1, active compounds read low 0.939 | S. cerevisiae deletion strains, locus YHR205W, strain SCH9, active compounds read low 0.861 | S. cerevisiae deletion strains, locus YIL147C, strain SLN1, active compounds read low 0.981 | S. cerevisiae deletion strains, locus YJL095W, strain BCK1, active compounds read low 0.91 | S. cerevisiae deletion strains, locus YJL128C, strain PBS2, active compounds read low 0.977 | S. cerevisiae deletion strains, locus YJL157C, strain FAR1, active compounds read low 0.968 | S. cerevisiae deletion strains, locus YJR016C, strain ILV3, active compounds read low 0.983 | S. cerevisiae deletion strains, locus YJR066W, strain TOR1 (second series), active compounds read low 0.946 | S. cerevisiae deletion strains, locus YJR066W, strain TOR1, active compounds read low 0.873 | S. cerevisiae deletion strains, locus YKL048C, strain ELM1, active compounds read low 0.978 | S. cerevisiae deletion strains, locus YKL067W, strain YNK1, active compounds read low 0.933 | S. cerevisiae deletion strains, locus YKL101W, strain HSL1, active compounds read low 0.926 | S. cerevisiae deletion strains, locus YKL193C, strain SDS22, active compounds read low 0.976 | S. cerevisiae deletion strains, locus YKL203C, strain TOR2, active compounds read low 1.01 | S. cerevisiae deletion strains, locus YLR133W, strain CKI1, active compounds read low 0.943 | S. cerevisiae deletion strains, locus YLR403W, strain SFP1, active compounds read low 0.95 | S. cerevisiae deletion strains, locus YML070W, strain DAK1, active compounds read low 0.933 | S. cerevisiae deletion strains, locus YMR001C, strain CDC5, active compounds read low 0.972 | S. cerevisiae deletion strains, locus YMR205C, strain PFK2 (second series), active compounds read low 0.945 | S. cerevisiae deletion strains, locus YMR277W, strain FCP1, active compounds read low 0.966 | S. cerevisiae deletion strains, locus YNL006W, strain LST8, active compounds read low 0.964 | S. cerevisiae deletion strains, locus YNL020C, strain ARK1, active compounds read low 0.942 | S. cerevisiae deletion strains, locus YNL161W, strain CBK1, active compounds read low 0.981 | S. cerevisiae deletion strains, locus YNL183C, strain NPR1, active compounds read low 0.963 | S. cerevisiae deletion strains, locus YNL207W, strain RIO2, active compounds read low 0.983 | S. cerevisiae deletion strains, locus YNL222W, strain SSU72, active compounds read low 0.969 | S. cerevisiae deletion strains, locus YNL307C, strain MCK1 (second series), active compounds read low 0.924 | S. cerevisiae deletion strains, locus YOL078W, strain AVO1, active compounds read low 0.977 | S. cerevisiae deletion strains, locus YOL136C, strain PFK27, active compounds read low 0.909 | S. cerevisiae deletion strains, locus YOR061W, strain CKA2, active compounds read low 0.937 | S. cerevisiae deletion strains, locus YOR119C, strain RIO1, active compounds read low 0.951 | S. cerevisiae deletion strains, locus YOR231W, strain MKK1, active compounds read low 0.904 | S. cerevisiae deletion strains, locus YOR329C, strain SCD5, active compounds read low 0.98 | S. cerevisiae deletion strains, locus YPL031C, strain PHO85, active compounds read low 0.93 | S. cerevisiae deletion strains, locus YPL153C, strain RAD53, active compounds read low 0.919 | S. cerevisiae deletion strains, locus YPL204W, strain HRR25, active compounds read low 0.915 | S. cerevisiae deletion strains, locus YPL209C, strain IPL1, active compounds read low 0.981 | S. cerevisiae deletion strains, locus YPL256C, strain CLN2, active compounds read low 0.877 | S. cerevisiae deletion strains, locus YPR025C, strain CCL1, active compounds read low 0.983 | S. cerevisiae deletion strains, locus YPR106W, strain ISR1, active compounds read low 0.961 | S. cerevisiae deletion strains, locus YPR111W, strain DBF20, active compounds read low 0.95 | S. cerevisiae deletion strains, strain NNK1, active compounds read low 0.965 | S. cerevisiae deletion strains, strain TSCII, active compounds read low 0.965
active: [8] 0.802 | S. cerevisiae deletion strains, locus YLR113W, strain HOG1, active compounds read low 0.829

O=C(Nc1ccc(Cl)cc1)N1CCN(c2ncccc2C(F)(F)F)CC1
inactive: [1] 0.996 | [2] 0.979 | [3] 0.956 | [4] 0.955 | [5] 0.978 | [6] 0.976 | [7] 0.939 | [8] 0.713 | [9] 0.939 | [10] 0.97 | [11] 0.908 | [13] 1.04 | [14] 0.968 | [15] 0.944 | [16] 0.978 | [17] 0.957 | [18] 0.976 | [19] 0.969 | [20] 0.805 | [21] 0.946 | [22] 0.893 | [23] 0.988 | [24] 0.956 | S. cerevisiae deletion strains, locus YOL006C, strain TOP1, active compounds read low 0.782 | [25] 0.943 | [26] 0.92 | [27] 1.04

COc1cc(NC(=S)N2CCN(c3ccccc3OC)CC2)c(OC)cc1Cl
inactive: [1] 1.01 | [2] 0.992 | S. cerevisiae deletion strains, locus YCL061C, strain MRC1, active compounds read low 0.984 | [3] 1 | [4] 1.01 | [5] 0.92 | [6] 1 | [7] 1.01 | [8] 0.95 | [9] 1.01 | S. cerevisiae deletion strains, locus YJL187C, strain SWE1, active compounds read low 0.997 | [10] 0.984 | [11] 0.999 | [12] 1.02 | [13] 0.949 | [14] 1.01 | [15] 1.14 | [16] 0.962 | [17] 0.995 | [18] 1 | [19] 0.924 | S. cerevisiae deletion strains, locus YNL128W, strain TEP1, active compounds read low 1.02 | [21] 0.98 | [22] 1 | [23] 0.997 | [24] 1.01 | [25] 0.9 | [26] 0.895 | [27] 0.966
